# Measured values reported in PubChem BioAssay (Tox21).
# Results filed as inconclusive are left out. A number with no mark means an inactive call. Activity calls are given as the source filed them. The call rests on the fitted dose curve; in most records, active means well fitted inhibition curve with a large enough effect in the signal ratio in the repeat runs, with a control signal flat; inconclusive means weak or mixed curves, or effect the other way; inactive means flat fitted curve, though single readings scatter; the % refers to the signal ratio.
# Biological target: D(2) dopamine receptor (Homo sapiens) (UniProt P14416)
# Sequence (P14416 whole entry, looked up): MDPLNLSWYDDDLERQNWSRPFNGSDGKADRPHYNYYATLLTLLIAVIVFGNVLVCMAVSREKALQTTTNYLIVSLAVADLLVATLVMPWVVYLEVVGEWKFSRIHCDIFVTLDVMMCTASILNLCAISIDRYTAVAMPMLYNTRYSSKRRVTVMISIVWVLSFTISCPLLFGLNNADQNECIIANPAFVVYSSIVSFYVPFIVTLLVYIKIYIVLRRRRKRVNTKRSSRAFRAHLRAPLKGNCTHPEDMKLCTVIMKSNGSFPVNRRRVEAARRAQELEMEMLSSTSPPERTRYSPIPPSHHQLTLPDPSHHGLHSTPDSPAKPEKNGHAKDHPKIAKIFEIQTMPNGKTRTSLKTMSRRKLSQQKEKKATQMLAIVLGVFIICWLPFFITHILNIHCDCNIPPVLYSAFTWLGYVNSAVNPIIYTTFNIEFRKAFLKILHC
# Test: Dopamine D2 receptor (DRD2) small molecule antagonists, cell-based qHTS assay (AID 1963595)
# Conditions: HEK293-DRD2 cAMP HTRF antagonist mode; series mostly up to 92.4 µM; activity change, negative = inhibition: at the top concentration
# Excerpt: National Center for Advancing Translational Sciences [NCATS]
# Division of Preclinical Innovation [DPI]
# U.S. Environmental Protection Agency [EPA]
# National Institutes of Environmental Health Sciences [NIEHS]
# National Toxicology Program [NTP]
# U.S. Food and Drug Administration [FDA]
# DRD2 is the D2 subtype of the dopamine receptor, which is coupled to Gi subtype of G protein-coupled receptor. This G protein-coupled receptor inhibits adenylyl cyclase activity. The DRD2-HEK293 cell line stably expressing D2 dopamine receptor can be used for screening agonists and antagonists of interactions between D2 and its ligands. The Hek293-DRD2 cAMP assay is based on HTRF technology. It measures changes of cAMP accumulation in response to Gi coupled GPCR activation or inhibition.
# Tox21 Assay Protocol Summary:
# DRD2-Hek293 cells were dispensed at 600 cells/3uL/well in 1536-well white plates using a Multidrop Dispenser. After the assay plates were incubated at a 37 C/5% CO2 incubator for 24 h, 1 uL of Ro20-1724 at final concentration of 0.1 mM was transferred to the assay plate by a Flying Reagent Dispenser. Following Ro20-1724 addition, 23 nL of compound dissolved in DMSO, positive controls or DMSO only was added to the assay plates via Wako pintool station. The assay plates were incubated at room temperature for 10 min. Next, 1 uL of mixture of NKH477 (final concentration at 200 nM) and quinpirole (final concentration at 12 nM) was added into the plates. After the assay plates were incubated at room temperature for an additional 30 min, 2.5 ul/well of cAMP-d2 and 2.5 ul/well of anti-cAMP-cryptate were added respectively into the assay plates using a Flying Reagent Dispenser. The plates were incubated at room temperature for 1 h. The fluorescence intensity in the plates was measured at 340 nm excitation and 665 & 620 nm emission by an Envision plate reader.
# On the % scale 0 is the no-effect control and ±100 the full control effect; potency means the concentration at half of the fitted maximal effect.
Compound,"activity change, negative = inhibition",Potency
CCC[N+](CCC)(CCC)CCC,0.838%,–
Clc1ccc2ccccc2c1,6.11%,–
ClCc1cccc(Cl)c1,7.38% [at 42.5 µM],–
COC(=O)C(C)N(C(=O)Cc1ccccc1)c1c(C)cccc1C (stereo not given),0.0142%,–
CC(C)(C)OO,-0.269%,–
c1ccc2c(c1)[nH]c1cnccc12,0.274%,–
CCCCN(CCCC)C(=S)[S-].CCCCN(CCCC)C(=S)[S-].[Zn+2],-1.08%,–
CCOC(=O)N(C)C(=O)CSP(=S)(OCC)OCC,7.24%,–
C[C@@H](N)[C@@H](O)c1ccccc1,-0.547% [at 42.5 µM],–
CCCCC/C=C\C/C=C\C/C=C\C/C=C\CCCC(=O)NCC(=O)O,6.77% [at 42.5 µM],–
CCCN(CCCl)c1c([N+](=O)[O-])cc(C(F)(F)F)cc1[N+](=O)[O-],-5.63%,–
O=NN(CCO)CCO,0.179%,–
CC(C)CP(=S)(S)CC(C)C,0.903%,–
CCSC(C)CC1CC(=O)C(/C(CC)=N/OC/C=C/Cl)=C(O)C1 (stereo not given),9.24% [at 42.5 µM],–
Clc1cccc(N2CCNCC2)c1,-0.683% [at 42.5 µM],–
O=C(NC(=O)c1c(F)cccc1F)Nc1cc(Cl)c(OC(F)(F)C(F)F)c(Cl)c1,-3.99%,–
Clc1ccc(C(Cl)(Cl)Cl)cc1Cl,-6.72%,–
O=C(O)C(F)(F)C(F)(F)C(F)(F)C(F)(F)C(F)(F)C(F)(F)C(F)(F)C(F)(F)C(F)(F)F,-5.5%,–
COc1ccc(C(=O)c2c(C)n(CCN3CCOCC3)c3ccccc23)cc1,4.35% [at 42.5 µM],–
CC(Cc1ccc(OCC(=O)O)cc1)NCC(O)c1csc(C(F)(F)F)n1 (stereo not given),-0.197%,–

Compound,"activity change, negative = inhibition",Potency
CCOC(C(=O)OCCN(C)C)(c1ccccc1)c1ccccc1,-0.11% [at 42.5 µM],–
CC(Cc1ccccc1)NCCCCl (stereo not given),2.08% [at 42.5 µM],–
CC(=O)c1cc2c(cc1C)C(C)(C)C(C)CC2(C)C (stereo not given),10.2%,–
CCOP(=S)(OCC)Oc1nc(Cl)n(C(C)C)n1,-12.6%,–
O=C1C[C@@H]2OCC=C3CN4CC[C@]56c7ccccc7N1[C@H]5[C@H]2[C@H]3C[C@H]46,-16.3% [at 42.5 µM],–
NNCCO,0.49%,–
OCCCBr,3.79%,–
N#Cc1c(Cl)cccc1Cl,2.44%,–
CCc1ccc(C2CCNCC2)cc1,8.14% [at 42.5 µM],–
COC(=O)C(c1ccccc1)C1CCCCN1 (stereo not given),-1.75%,–
CCOc1cccc(C2(N3CCN(c4ccccc4)CC3)CCC(C)CC2)c1 (stereo not given),-3.47%,–
CC(=O)[O-].CC(=O)[O-].CC(=O)[O-].[Sb+3],-1.4% [at 3.28 µM],–
CC(C)(C)c1cc([N+](=O)[O-])cc([N+](=O)[O-])c1O,5.11%,–
Cn1c(CCCC(=O)O)nc2cc(N(CCCl)CCCl)ccc21,2.32% [at 42.5 µM],–
CCOc1cc(Oc2ccc(C(F)(F)F)cc2Cl)ccc1[N+](=O)[O-],–,inactive
Cc1ccc(-c2c(Cl)nc(C#N)n2S(=O)(=O)N(C)C)cc1,-6.1%,–
CS/C(C)=N/OC(=O)N(C)SN(C)C(=O)O/N=C(\C)SC,9%,–
CC1=NNC(=O)N(/N=C/c2cccnc2)C1,10.2%,–
O=C1NCN(c2ccccc2)C12CCN(CCCOc1ccc(F)cc1)CC2,–,106 nM (active)
CCOC(=O)CCN(SN(C)C(=O)Oc1cccc2c1OC(C)(C)C2)C(C)C,-10.4%,–
